This passage reports growth results from PubChem BioAssay (NCI).

Compounds without any hit were thinned out: in the full panel of roughly 83,000, 20% have a hit.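 Values shown are percent growth following 48 h exposure of cells in 96-well plates to a single concentration of compound; below 10 was considered active.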 Active and inactive are the calls of the source.

In the assay the test system is HL-60(TB) leukemia. The assay can be described thus: NCI-60 one-dose screen, 48 h (100 = growth as untreated, 0 = no growth, -100 = all killed). Particulars: 10 µM unless noted.
Consider `CCNC(=O)Oc1ccc(/C(=C(\C)c2ccc(Cl)cc2)c2ccc(OCCN(CC)CC)cc2)cc1`, for which the growth was 23.9% (inactive). For `O=C(Nc1ccccc1C(=O)N/N=C(\c1ccccc1)c1ccccn1)c1ccccc1`, the growth was -24.1% (active). In the case of `Clc1ccc(Nc2nnc(CNc3ccccc3)c3ccccc23)cc1`, the growth is -13.4% (active).
